Each structure is given as a SMILES string. Among all 310,000 compounds or so, about 14,000 (4.5%) showed an effect of 50% or more. Effects have a minus sign here. This excerpt belongs to a sample that is enriched for strong results.
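Note: peak tail current of the secondary pulse compared with the same well before compound.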

Chain of human ether-à-go-go-related gene (hERG) potassium channel (Q12809 whole entry, looked up): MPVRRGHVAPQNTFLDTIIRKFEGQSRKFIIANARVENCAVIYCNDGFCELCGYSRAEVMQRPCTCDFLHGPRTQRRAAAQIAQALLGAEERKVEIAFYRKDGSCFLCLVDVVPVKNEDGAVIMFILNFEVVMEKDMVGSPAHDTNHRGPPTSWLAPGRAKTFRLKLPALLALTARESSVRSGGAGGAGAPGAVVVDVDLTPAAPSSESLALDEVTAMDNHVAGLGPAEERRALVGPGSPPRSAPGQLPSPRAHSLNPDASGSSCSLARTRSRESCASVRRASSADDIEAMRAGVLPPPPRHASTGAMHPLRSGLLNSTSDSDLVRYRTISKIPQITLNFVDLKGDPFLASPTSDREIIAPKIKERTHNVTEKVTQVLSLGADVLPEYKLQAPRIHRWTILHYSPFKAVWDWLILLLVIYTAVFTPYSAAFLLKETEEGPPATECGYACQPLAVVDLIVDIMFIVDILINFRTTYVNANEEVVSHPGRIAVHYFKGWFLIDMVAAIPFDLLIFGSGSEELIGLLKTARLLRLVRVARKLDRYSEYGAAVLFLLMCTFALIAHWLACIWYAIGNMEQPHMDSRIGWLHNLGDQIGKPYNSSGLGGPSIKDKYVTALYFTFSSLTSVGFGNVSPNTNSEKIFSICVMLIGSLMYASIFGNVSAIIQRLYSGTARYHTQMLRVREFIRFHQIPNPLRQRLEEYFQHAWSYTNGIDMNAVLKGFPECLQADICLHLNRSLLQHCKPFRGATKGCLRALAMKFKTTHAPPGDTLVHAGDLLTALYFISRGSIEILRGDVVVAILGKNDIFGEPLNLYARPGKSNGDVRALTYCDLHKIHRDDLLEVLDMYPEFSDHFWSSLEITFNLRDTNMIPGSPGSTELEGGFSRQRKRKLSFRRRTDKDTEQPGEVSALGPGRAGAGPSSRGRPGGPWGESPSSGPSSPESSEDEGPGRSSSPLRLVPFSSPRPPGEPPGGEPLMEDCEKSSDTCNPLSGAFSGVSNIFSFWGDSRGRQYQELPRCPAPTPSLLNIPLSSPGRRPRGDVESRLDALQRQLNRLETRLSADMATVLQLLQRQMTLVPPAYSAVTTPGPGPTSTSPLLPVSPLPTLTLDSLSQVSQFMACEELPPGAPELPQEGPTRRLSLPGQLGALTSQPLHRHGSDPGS

This experiment concerns the target human ether-à-go-go-related gene (hERG) potassium channel (human, UniProt Q12809). The experiment can be described thus: primary screen, population patch clamp on CHO cells stably expressing hERG; higher = less effect of the substance.
For `CCCCn1c(SCC(=O)N2CCC(C(=O)OCC)CC2)nc2cc(S(N)(=O)=O)ccc21`, the “hERG current change (%, negative = inhibition) at 10uM” value is on record as -70.7%.

For the compound `O=C(NC(=O)c1csnn1)Nc1ccccc1Cl`, the “hERG current change (%, negative = inhibition) at 10uM” value was 9.03%. With `O=C(Cc1c[nH]c2ccccc12)NCc1ccc2c(c1)OCO2` the figure was 19.4%; with `COc1ccc(-c2cc(C(F)F)n3ncc(C(=O)N4CCN(C(=O)c5ccco5)CC4)c3n2)cc1`, -34.8%.

Regarding `O=C(CCn1nnc(-c2cccs2)n1)NC1CCCCC1`, the “hERG current change (%, negative = inhibition) at 10uM” value is given as 2.79%. On to `COc1ccc(/C=C/CN2CCCC(C(=O)c3cc(F)ccc3F)C2)cc1` (stereo not drawn), for which the “hERG current change (%, negative = inhibition) at 10uM” value is reported as -76.4%. Under `CCN(CC)S(=O)(=O)c1ccc(NCCCn2ccnc2)c([N+](=O)[O-])c1` stands -57.2%. Under `CCN(CC(=O)Nc1ccc(NC(C)=O)cc1)C(=O)CC1OC(=O)c2ccccc21` (stereo not drawn) stands 5.6%; under `CCOC(=O)N1CCN(C(=O)/C(=C/c2ccc(OC)cc2)NC(=O)c2ccccc2)CC1`, -68.4%.

In the case of `COc1cccc(OC)c1C(=O)OCC(=O)N(C)c1ccccc1`, the “hERG current change (%, negative = inhibition) at 10uM” value is reported as 7.96%.

With `COc1ccc(/C=C/C2=NC(=C\N(C)C)/C(=O)O2)cc1`, the “hERG current change (%, negative = inhibition) at 10uM” value is -37.6%. Under `CCN(CC)C(=O)C1CCN(S(=O)(=O)c2ccc(-n3cnnn3)cc2)CC1` stands -30%.

Regarding `O=[N+]([O-])c1ccc2sc(SCc3nc4ccccn4c3Br)nc2c1`, the “hERG current change (%, negative = inhibition) at 10uM” value is given as 20.2%. With `Cc1cccc(CN2CCOCCS2(=O)=O)c1` the figure was 10.2%; with `NS(=O)(=O)c1ccc(CCNC(=O)CCS(=O)(=O)c2ccc(Br)cc2)cc1`, 19.2%. With `CCCNC(=O)[C@H]1N2C(=O)c3c(ccc(OC)c3OC)C2SC1(C)C` (stereo partly drawn) the figure was 16.4%; with `CCN(CC(=O)NCc1cccs1)C(=O)c1cccc(S(=O)(=O)N2CCc3ccccc32)c1`, -71.3%. In the case of `O=C(COC(=O)c1ccc([N+](=O)[O-])s1)Nc1ncc(C(F)(F)F)cc1Cl`, the “hERG current change (%, negative = inhibition) at 10uM” value is given as -63%.

Regarding `CCOC(=O)C1(CCCc2ccccc2)CCN(C(=O)c2ccoc2)CC1`, the “hERG current change (%, negative = inhibition) at 10uM” value was -54.3%. Under `CCc1cc(C(=O)N2CCN(c3ncc(C(F)(F)F)cc3Cl)CC2)sc1C` stands -3.1%; under `COc1cccc(NC(=O)c2cc([N+](=O)[O-])ccc2NCc2cccnc2)c1`, -44%; under `O=C1CSC(=S)N1Cc1cccnc1`, -2.25%.

As for `CCOCCCNC(=O)c1ccc2c(c1)ncn2-c1ccc(CC)cc1`, the “hERG current change (%, negative = inhibition) at 10uM” value was -43.8%.

As for `CC(C)COc1ccc(CNC(=S)Nc2ccccc2)cc1Cl`, the “hERG current change (%, negative = inhibition) at 10uM” value turned out to be 8.6%.

Take `CCN(CC)CCCC(C)NC(=O)c1c(NC(=O)c2ccccc2)sc2c1CCCC2.O=C(O)C(=O)O` (stereo not drawn): the “hERG current change (%, negative = inhibition) at 10uM” value is listed as -76.9%. `Cc1ccc(CS(=O)Cc2ccc(C(=O)NCCc3ccccc3)o2)cc1` (stereo not drawn): the “hERG current change (%, negative = inhibition) at 10uM” value was -7.62%. As to `Cl.c1ccc(CCn2nnnc2CN2CCN(C3CCCC3)CC2)cc1`, the “hERG current change (%, negative = inhibition) at 10uM” value was -3.4%. On to `COc1ccc2nc(NC(=O)c3cc(S(=O)(=O)N4CCOCC4)ccc3C)sc2c1`, for which the “hERG current change (%, negative = inhibition) at 10uM” value amounted to 1.72%. As to `CN(CCOc1ccc(Cl)cc1)C(=O)Cc1ccc(S(=O)(=O)N2CCOCC2)s1`, the “hERG current change (%, negative = inhibition) at 10uM” value is given as -73.1%.

Regarding `CCc1ccc2[nH]c(=O)c(CN(CCN(CC)CC)C(=O)Nc3ccccc3OC)cc2c1`, the “hERG current change (%, negative = inhibition) at 10uM” value was -76.5%.

Take `CCOC(=O)c1ccc(NC(=O)N2CCN(c3ccccc3OC)CC2)cc1`: the “hERG current change (%, negative = inhibition) at 10uM” value is 11.4%.

Regarding `CCN(CC(=O)Nc1c(F)cccc1F)C(=O)Cc1csc(-c2ccc(OC)c(OC)c2)n1`, the “hERG current change (%, negative = inhibition) at 10uM” value is -2.82%. Under `CC(=O)c1cccc(NC(=O)c2ccc(-c3ccccc3[N+](=O)[O-])o2)c1` stands -17.4%; under `Cc1[nH]c(=O)[nH]c(=O)c1S(=O)(=O)Nc1ccc(F)cc1Cl`, 17.1%.

Regarding `COc1cc2c(cc1OC)CN(CC(=O)Nc1ccc(F)cc1)CC2`, the “hERG current change (%, negative = inhibition) at 10uM” value is recorded as -7.62%.

On to `C/C=C/c1ccc(OCCOc2cccc3cccnc23)c(OC)c1`, for which the “hERG current change (%, negative = inhibition) at 10uM” value is 20.3%. With `O=C(Nn1cnnc1)c1ccc(Cl)cc1` the figure was 17.7%.

With `COc1ccccc1NC(=O)C(C)OC(=O)Cc1n[nH]c(=O)c2ccccc12` (stereo not drawn), the “hERG current change (%, negative = inhibition) at 10uM” value was determined as 9.99%. With `C=CCNC(=S)N1CCN(c2ncc3c(=O)c(C(=O)O)cn(CC)c3n2)CC1` the figure was 2.8%.

As to `COc1ccc(C(=O)N2CCC(C(=O)Nc3ccc4c(c3)OCO4)CC2)cc1`, the “hERG current change (%, negative = inhibition) at 10uM” value is listed as -79.9%. Under `Cc1ccc(N2C(=O)C(CN3CCOCC3)C2c2ccccc2)cc1` (stereo not drawn) stands -26.5%; under `COc1ccccc1NC(=O)CCc1c(C)nc2c(-c3ccc(F)cc3)c(C)nn2c1C`, -20.3%.

`C/C(=N\NC(=O)c1cccc(S(=O)(=O)N2CCOCC2)c1)c1ccc(O)cc1`: the “hERG current change (%, negative = inhibition) at 10uM” value is 11.4%.

For the compound `Fc1ccc(-c2[nH]ncc2CN2CCN(c3ccc(F)cc3)CC2)cc1`, the “hERG current change (%, negative = inhibition) at 10uM” value stood at -44.5%. For `S=C(NCCc1ccccc1)N1CCCCC1`, the “hERG current change (%, negative = inhibition) at 10uM” value came out at 14.4%. Under `COCCCn1c(SCC(=O)Nc2cccc(C(=O)OC)c2)nnc1-c1ccncc1` stands -15.8%; under `c1ccc(-c2cnc(-c3ccccc3)nc2)cc1`, 13.4%. Under `Cc1ccnc(NC(=O)c2cccc(S(=O)(=O)NCc3ccccc3)c2)c1` stands -34.6%; under `CCNCc1ccc(OCc2ccccc2F)c(OC)c1.Cl`, -11%; under `CCN1C(Nc2ccccc2)=NC[C@@H]1C`, 15.2%. With `CC(C)[C@H](NC(=O)OCc1ccccc1)C(=O)OCc1cc(=O)oc2cc(O)ccc12` the figure was -46.7%.

For the origin of these results see article PMC4336329 (PLoS ONE, 2015).
